Experimental data taken from PubChem BioAssay.
The source made the active and inactive calls. Unless noted, the rule behind the calls is not given here.

Legend:
[1] = compound effects on lung adenocarcinoma cell viability – A549, calcein-AM fluorescence, 48 h, basal, profiling panel (AID 1162); settings: higher = more signal; note: test concentration not given here
[2] = compound effects on differentiated 3T3-L1 adipocyte viability – cell-based, 3T3-L1 adipocytes, calcein-AM fluorescence, 48 h, basal, profiling panel (AID 1163); settings: 3T3-L1 adipocytes viability, higher = more signal; note: test concentration not given here
[3] = compound effects on hepatocellular carcinoma cell viability – HepG2, calcein-AM fluorescence, 48 h, basal, profiling panel (AID 1164); settings: higher = more signal; note: test concentration not given here
[4] = compound effects on multiple myeloma cell viability – MM1S, calcein-AM fluorescence, 48 h, basal, profiling panel (AID 1165); settings: higher = more signal;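 note: viability of MM1S multiple myeloma cells under basal unstimulated conditions; test concentration not given here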
[5] = calcein-AM signal in unstimulated myeloma cells – cell-based, calcein-AM fluorescence, 48 h, PK04 Diversity Set, profiling panel (AID 1166); settings: RPMI8226 myeloma viability, higher = more signal;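 note: cells grown under basal conditions without added stimulus; test concentration not given here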
[6] = JC-1 mitochondrial signal, unstimulated HepG2 cells – cell-based, JC-1 fluorescence, 24 h, 100 nL compound, profiling panel (AID 1167); settings: HepG2 mitochondrial potential, higher = more signal; note: test concentration not given here
[7] = JC-1 mitochondrial signal, unstimulated adipocytes – cell-based, JC-1 fluorescence, 3T3-L1 adipocytes, 24 h, 100 nL compound, profiling panel (AID 1168); settings: JC-1 mitochondrial fluorescence, higher = more signal, called active from +8 up or from −8 down; note: test concentration not given here
[8] = JC-1 mitochondrial signal, unstimulated myeloma cells – cell-based, JC-1 fluorescence, RPMI8226, 24 h, 100 nL compound, profiling panel (AID 1169); settings: JC-1 mitochondrial potential fluorescence, higher = more signal; note: test concentration not given here
[9] = JC-1 mitochondrial signal, unstimulated MM1S myeloma – cell-based, JC-1 fluorescence, 24 h, 100 nL compound, profiling panel (AID 1170); settings: MM1S mitochondrial potential, higher = more signal; note: test concentration not given here
[10] = resazurin metabolic signal in A549 cells – cell-based, resazurin fluorescence, 24 h, PK04 Diversity Set, profiling panel (AID 1171); settings: A549 viability, higher = more signal, called active from +8 up or from −8 down; note: test concentration not given here
[11] = resazurin metabolic signal in HepG2 cells – cell-based, resazurin fluorescence, 24 h, PK04 Diversity Set, profiling panel (AID 1172); settings: HepG2 viability, higher = more signal; note: test concentration not given here
[12] = budding yeast growth changes without added modifier – OD600, strain BY4716, 24 h, basal condition, primary screen (AID 1173); settings: S. cerevisiae BY4716 growth, OD600, 24 h; higher = more signal, called active from +8 up or from −8 down
[13] = viability profiling in MM1S myeloma cells – cell-based, resazurin fluorescence, basal, 24 h, PK04 Diversity Set, profiling panel (AID 1174); settings: higher = more signal, called active from +8 up or from −8 down; note: test concentration not given here
[14] = target: Dihydroorotate dehydrogenase (quinone), mitochondrial (Plasmodium falciparum (isolate 3D7)) (UniProt Q08210); assay: inhibition of P. falciparum DHODH – biochemical, C-terminal His tag, absorbance 600 nm, primary screen (AID 1175); settings: PfDHODH enzyme, DCIP absorbance 600 nm; higher = more signal, called active from +8 up or from −8 down;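 note: recombinant parasite enzyme with a five histidine tag at its C terminus; test concentration not given here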
[15] = inhibition of PAO1 biofilm formation – strain PAO1, LB-PBS medium, absorbance 600 nm, primary screen (AID 1176); note: test concentration not given here; settings: P. aeruginosa PAO1 growth/biofilm, A600, 12 h; higher = more signal
[16] = growth modulation of vineyard yeast isolate – strain RM11-1a, OD600, basal, 24 h, primary screen (AID 1177);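 note: cultures grown under basal conditions with no added stressor; test concentration not given here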; settings: S. cerevisiae RM11-1a growth, OD600, 24 h; higher = more signal, called active from +8 up or from −8 down
[17] = growth of efflux-deficient E. coli DRC39 – strain DRC39, OD650, 24 h, E. coli filamentation inducers, primary screen (AID 1178);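 note: growth measured as culture turbidity by optical density at 650 nm; test concentration not given here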; settings: E. coli DRC39 acrAB, higher = more signal, called active from +8 up or from −8 down
[18] = growth of efflux-deficient E. coli DRC39 – strain DRC39, OD650, 48 h, E. coli filamentation inducers, primary screen (AID 1179);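 note: screen aims at cell division blockers that make cells filament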; settings: E. coli DRC39 delta-acrAB growth, higher = more signal, called active from +8 up or from −8 down
[19] = viability profiling in RPMI8226 myeloma cells – cell-based, resazurin fluorescence, basal, 24 h, PK04 Diversity Set, profiling panel (AID 1180); settings: higher = more signal;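 note: RPMI8826 multiple myeloma cell line at 5000 cells per well; test concentration not given here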
[20] = target: E3 ubiquitin-protein ligase XIAP (Homo sapiens) (UniProt P98170); assay: small molecules binding XIAP protein – biophysical, small-molecule microarray, fluorescence 635 nm, primary screen (AID 1181); settings: higher = more signal;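 note: score merges 667 nm emission and signal to noise over triplicate slides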
Chain of E3 ubiquitin-protein ligase XIAP (Homo sapiens) (P98170 whole entry, looked up): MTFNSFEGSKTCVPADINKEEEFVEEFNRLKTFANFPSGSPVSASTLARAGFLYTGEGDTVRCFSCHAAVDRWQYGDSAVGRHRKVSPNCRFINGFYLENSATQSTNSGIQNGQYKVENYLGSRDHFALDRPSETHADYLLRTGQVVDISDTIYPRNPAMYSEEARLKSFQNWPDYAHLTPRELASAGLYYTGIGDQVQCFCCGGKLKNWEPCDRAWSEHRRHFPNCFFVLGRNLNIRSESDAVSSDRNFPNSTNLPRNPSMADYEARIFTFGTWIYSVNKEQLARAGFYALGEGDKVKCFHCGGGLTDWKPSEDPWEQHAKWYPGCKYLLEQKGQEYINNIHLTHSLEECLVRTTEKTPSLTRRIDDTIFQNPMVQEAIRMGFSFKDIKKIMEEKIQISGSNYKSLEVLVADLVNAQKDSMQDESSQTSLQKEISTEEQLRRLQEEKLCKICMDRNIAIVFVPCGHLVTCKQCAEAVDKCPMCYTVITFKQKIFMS

Chain of Dihydroorotate dehydrogenase (quinone), mitochondrial (Plasmodium falciparum (isolate 3D7)) (Q08210 whole entry, looked up): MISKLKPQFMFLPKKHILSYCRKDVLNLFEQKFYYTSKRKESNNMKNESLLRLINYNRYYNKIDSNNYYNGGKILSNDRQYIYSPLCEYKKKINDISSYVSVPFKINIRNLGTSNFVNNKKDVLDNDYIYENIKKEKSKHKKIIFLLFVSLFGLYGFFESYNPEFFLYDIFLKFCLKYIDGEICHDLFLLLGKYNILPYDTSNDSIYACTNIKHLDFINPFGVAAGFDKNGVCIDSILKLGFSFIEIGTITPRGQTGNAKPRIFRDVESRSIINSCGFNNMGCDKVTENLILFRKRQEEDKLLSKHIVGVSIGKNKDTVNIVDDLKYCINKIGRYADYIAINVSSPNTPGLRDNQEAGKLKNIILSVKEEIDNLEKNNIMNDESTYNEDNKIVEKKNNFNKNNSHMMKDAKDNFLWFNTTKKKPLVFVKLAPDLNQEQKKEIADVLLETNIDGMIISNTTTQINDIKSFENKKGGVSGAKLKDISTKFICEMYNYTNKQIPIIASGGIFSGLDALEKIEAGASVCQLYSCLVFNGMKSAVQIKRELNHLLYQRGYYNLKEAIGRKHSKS

| Compound | z-score [1] | z-score [2] | z-score [3] | z-score [4] | z-score [5] | z-score [6] | z-score [7] | z-score [8] | z-score [9] | z-score [10] | z-score [11] | z-score [12] | z-score [13] | composite z-score [14] | z-score [15] | z-score [16] | z-score [17] | z-score [18] | z-score [19] | composite z-score [20] |
| --- | --- | --- | --- | --- | --- | --- | --- | --- | --- | --- | --- | --- | --- | --- | --- | --- | --- | --- | --- | --- |
| COc1ccc(C(=O)Nc2cccc(CN3C(=O)[C@@]4(O[C@@H](CC(=O)N5CCC[C@H]5CO)[C@H]([Si](C)(C)c5ccc(OC)cc5)[C@H]4C)c4ccccc43)c2)cc1 | -0.273 | 0.695 | -0.765 | -2.74 | -4.26 | 1.98 | 0.487 (inactive) | -1.13 | -1.06 | -0.35 (inactive) | -0.429 | -0.0739 (inactive) | -1.17 (inactive) | -5.69 (inactive) | 1.03 (inactive) | 0.844 (inactive) | 0.603 (inactive) | 0.274 (inactive) | -1.25 | 0.147 |
| CC(C)C[C@@H]1NC(=O)[C@@H]2C[C@H](C(=O)NCCCCCCNC(=O)CS)[C@H](c3cccc(OCCO)c3)N2C1=O | 0.028 | -0.0252 | 0.134 | -0.505 | -0.587 | -0.946 | -0.185 (inactive) | -0.217 | -0.165 | 0.457 (inactive) | -0.889 | 1.05 (inactive) | -1.1 (inactive) | 0.283 (inactive) | 0.863 (inactive) | 1.11 (inactive) | -0.379 (inactive) | -0.881 (inactive) | -0.458 | -0.122 |
| COc1ccc(C(=O)Nc2cccc(CN3C(=O)[C@]4(O[C@H](CC(=O)N5Cc6ccccc6C[C@H]5CO)[C@@H]([Si](C)(C)c5ccc(OC)cc5)[C@@H]4C)c4ccccc43)c2)cc1 | -0.969 | 1.3 | -1.05 | -0.253 | -2.56 | 0.729 | -0.458 (inactive) | -0.93 | -0.313 | -1.31 (inactive) | 0.256 | 1.49 (inactive) | -1.38 (inactive) | -3.9 (inactive) | 0.425 (inactive) | 2.82 (inactive) | 0.0049 (inactive) | 0.0565 (inactive) | -0.891 | 0.187 |
| C=C(CCCC)/C(=C/C[C@H](OC(=O)c1ccncc1)c1ccc(OCCO)cc1)c1cnc2ccccc2c1 | 1.09 | 0.464 | 0.014 | -2.55 | -0.499 | 1.98 | -0.689 (inactive) | -0.756 | -0.262 | 1.2 (inactive) | 1.08 | -1.28 (inactive) | -0.0114 (inactive) | -2.89 (inactive) | 0.391 (inactive) | 0.51 (inactive) | 0.709 (inactive) | 0.258 (inactive) | 1.04 | -0.122 |
| OCCCC1=CC(c2ccc(CN3CCCC3)cc2)N(Cc2cccc(OC(F)(F)F)c2)CC1 (stereo not given) | -4.68 | -0.267 | -4.99 | -3.3 | -3.83 | -0.125 | 0.367 (inactive) | -0.739 | -2.38 | 0.194 (inactive) | -2.32 | -5.01 (inactive) | -6.82 (inactive) | -1.2 (inactive) | 0.318 (inactive) | 0.195 (inactive) | -1 (inactive) | -1.83 (inactive) | -5.61 | 0.215 |
| CN(C)CCCC[C@@H]1NC(=O)[C@@H]2C[C@H](C(=O)NCCCCCN)[C@H](c3cccc(OCCO)c3)N2C1=O | 2.2 | 0.494 | 1.44 | -0.0351 | 0.891 | 1.63 | -1.03 (inactive) | -0.891 | 0.697 | 1.08 (inactive) | 0.881 | -0.985 (inactive) | 1.49 (inactive) | -0.417 (inactive) | 0.531 (inactive) | -2.59 (inactive) | 2.01 (inactive) | 2.02 (inactive) | 0.819 | -0.184 |
| CC1CC/C=C\[C@H]2OC34C=CCN(Cc5ccccc5)C(=O)[C@H]3N(CCCCCCO)C(=O)[C@@H]4C2C(=O)O1 (stereo not given in full) | 1.3 | 0.221 | 0.881 | 1.41 | 0.0497 | 0.0727 | -0.0479 (inactive) | 0.62 | 1.34 | 0.919 (inactive) | 0.279 | -0.885 (inactive) | 0.507 (inactive) | 0.285 (inactive) | -1.06 (inactive) | -0.38 (inactive) | 0.608 (inactive) | 1.01 (inactive) | 1.15 | -0.0741 |
| O=C1C2C=CC(C(O)c3cccs3)N(Nc3ccc([N+](=O)[O-])cc3)C2C(=O)N1c1ccccc1 (stereo not given) | -0.792 | -1.01 | 1.43 | -0.752 | -0.85 | -0.841 | -0.728 (inactive) | 0.569 | -1.46 | 0.644 (inactive) | 0.626 | 0.348 (inactive) | -0.125 (inactive) | -1.63 (inactive) | 0.89 (inactive) | -0.0522 (inactive) | -0.958 (inactive) | -0.0047 (inactive) | -0.182 | -0.177 |
